Data reported in PubChem BioAssay (NCATS).
“And” between values parts separate entries of the source, which are not always exact repeats. Equal entries are not always repeated.

Test: qHTS profiling for inhibitors of Plasmodium falciparum (3D7) proliferation (AID 743322);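 also: infected erythrocytes exposed to compound for 72 h before lysis; 100% = DMSO vehicle wells and 0% = 0.29 µM artemisinin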
Details: P. falciparum 3D7 proliferation; at 28.7 µM (top of the series)
Excerpt: Plasmodium falciparum is a virulent malarial parasite that kills 1-2 million people worldwide each year. Transmitted by mosquitoes, the sporozoite form of the parasite enters the blood stream to infect hepatocytes, where they become merozoites that infect red blood cells (erythrocytes). Within erythrocytes, merozoites begin a […] cycle of growth and division, after which the parasite is released to infect new red blood cells. Gametocytes, which form within erythrocytes as well, circulate in the bloodstream and are ingested by the mosquito, thereby completing the life cycle. To profile malarial isolates for differential chemical responses and to identify inhibitors of malarial growth, an assay that measures P. falciparum growth and replication within erythrocytes was employed. This assay uses a DNA binding fluorescent dye (SYBR Green) to detect parasite DNA following cell lysis. Because mature erythrocytes lack DNA, only Plasmodium-derived DNA is detected.
The SYBR Green viability assay was adapted from a method described previously (Plouffe et al., 2008). For screening 3 ul culture medium was dispensed into 1536 well black clear bottom plates (Aurora Biotechnologies) using a Multidrop Combi (Thermo Fisher Scientific Inc.), 23 nL compounds in DMSO were added by a pin tool (Kalypsys), and 5 ul of erythrocytes infected with P. falciparum (0.3% parasitemia, 2.5% hematocrit final concentration) were added. The plates were incubated at 37 C in a humidified incubator in 5% CO2 for 72 h, and 2 ul lysis buffer (20 mM Tris HCl, 10 mM EDTA, 0.16% saponin, 1.6% triton X, 10X SYBR Green I supplied as 10,000X […] by Invitrogen) was added to each well. The plates were mixed for 25 sec with gentle shaking and incubated overnight at room temperature in the dark. The following morning, fluorescence intensity at 485(14) nm excitation and 535(25) nm emission wavelengths was measured on an EnVision (Perkin Elmer) plate reader. Plate reads were normalized relative to the control inhibitor (0.29 uM artemisinin) and vehicle (DMSO) wells present on each plate and then corrected by an algorithm using vehicle-only control plates at the beginning and end of the compound plate stack.

SMILES	remaining parasite growth % (stronger effect = lower value)
C=CC(=O)Nc1cc2c(Nc3ccc(F)c(Cl)c3)ncnc2cc1OCCCN1CCOCC1	-0.797%
Cc1cc(Nc2cc(N3CCN(C)CC3)nc(Sc3ccc(NC(=O)C4CC4)cc3)n2)n[nH]1	39.3%
COc1cc(OC2CCN(C)CC2)ccc1Nc1ncc2c(n1)n(C1CCCC1)c(=O)n2C	9.94%
CC1=C(CO)C(=O)O[C@@H]([C@@H](C)[C@H]2CC[C@H]3[C@@H]4C[C@H]5O[C@]56[C@@H](O)C=CC(=O)[C@]6(C)[C@@H]4CC[C@]23C)C1	-1.7%
CC(=O)OCC(=O)[C@@]1(O)[C@H](C)C[C@H]2[C@@H]3C=C(C)C4=Cc5c(cnn5-c5ccccc5)C[C@]4(C)[C@@H]3[C@@H](O)C[C@@]21C	-0.774%
CC(=O)c1c(C)c2cnc(Nc3ccc(N4CCNCC4)cn3)nc2n(C2CCCC2)c1=O	0.348%
CC(C)CC(=O)Nc1n[nH]c2c1CN(C(=O)C1CCN(C)CC1)C2(C)C	9.49%
O=C(Nc1cc(C(F)(F)F)cc(C(F)(F)F)c1)c1cc(Cl)ccc1O	-1.15%
CCC[C@H](NC(=O)C(C#N)=Cc1cccc(Br)n1)c1ccccc1	26.8%
COc1ccc2c(c1)CC[C@@H](CN(C)CC(=O)O)[C@H]2c1ccccc1	101%
O=C(C=Cc1cccc(S(=O)(=O)Nc2ccccc2)c1)NO	0.201%
Cc1ccc(S(=O)(=O)Nc2cc(Cl)ccc2C(=O)Nc2nc(-c3ccccc3)cs2)cc1	11.7%
Cc1nc2cnc3ccc(C#Cc4cccnc4)cc3c2n1-c1ccc(C(C)(C)C#N)cc1	-1.11%
COc1cc2c(Oc3ccc(NC(=O)C4(C(=O)Nc5ccc(F)cc5)CC4)cc3F)ccnc2cc1OCCCN1CCOCC1	-2.01%
Cc1ccc(-c2ncn(-c3ccc(Nc4nccc(-c5cccc(N6CCOCC6)c5)n4)cc3)n2)cn1	3.9%
Cc1cc(Nc2cc(N3CCN(C)CC3)nc(C=Cc3ccccc3)n2)n[nH]1	0.147%
CC[C@@H]1C(=O)N(C)c2cnc(Nc3ccc(C(=O)NC4CCC(N5CCN(CC6CC6)CC5)CC4)cc3OC)nc2N1C(C)C (stereo not given in full)	-0.343%
C#Cc1cccc(Nc2ncnc3cc(OC)c(OCCCCCCC(=O)NO)cc23)c1	-1.67%
Clc1ccc2ncc(-c3cccc(NC4CNC4)n3)n2c1	5.93%
Nc1ccccc1NC(=O)c1ccc(CNc2nccc(-c3cccnc3)n2)cc1	-1.31%

SMILES	remaining parasite growth % (stronger effect = lower value)
CCN1CCN(Cc2ccc(-c3cc4c(N[C@H](C)c5ccccc5)ncnc4[nH]3)cc2)CC1	-0.0025%
Cc1cn(-c2cc(NC(=O)c3ccc(C)c(Nc4nccc(-c5cccnc5)n4)c3)cc(C(F)(F)F)c2)cn1	3.06%
O=C(C=Cc1c(C(=O)O)[nH]c2cc(Cl)cc(Cl)c12)Nc1ccccc1	118%
CC(NCc1ccc2c(c1)nc(NC(=O)c1ccc(-c3cn[nH]c3)s1)n2CC(C)(C)O)C(C)(C)C (stereo not given)	-1.9%
CC[C@@H]1C(=O)N(C)c2cnc(Nc3ccc(C(=O)NC4CCN(C)CC4)cc3OC)nc2N1C1CCCC1	0.0061%
O=C(c1ccc(Nc2nccc(-c3cc4ccccc4s3)n2)cc1)N1CCC(N2CCCC2)CC1	-2.23%
Cc1[nH]c2ccccc2c1CCNCc1ccc(C=CC(=O)NO)cc1	-0.764%
C1Cc2[nH]nc(-c3nn[nH]n3)c2C1	48.8%
CCN(CC)CCCCNc1ncc2cc(-c3cc(OC)cc(OC)c3)c(NC(=O)NC(C)(C)C)nc2n1	-0.484%
CC(C)(O)CCc1ccc(OCc2cc(-c3cccc(OC(F)F)c3)c3ncccc3c2)cc1	37.5%
CC(=O)SC[C@@H](C)C(=O)N1CCC[C@H]1C(=O)N[C@@H](Cc1ccccc1)C(=O)O	106%
C[C@@]12O[C@@H](C[C@]1(O)CO)n1c3ccccc3c3c4c(c5c6ccccc6n2c5c31)CNC4=O	-0.0626%
C[C@@H](Oc1cc(-n2cnc3ccc(CN4CCN(C)CC4)cc32)sc1C(N)=O)c1ccccc1C(F)(F)F	-0.0099%
Cn1c2cc(S(C)=O)sc2c2cnn(Cc3cccc(N)c3)c(=O)c21 (stereo not given)	83.6% and 85.6%
COc1cc(=C2C=c3ccccc3=N2)[nH]c1=Cc1[nH]c(C)cc1C	2.05%
CC(=O)Nc1sc2c(c1-c1nc3ccccc3s1)CNC2	100%
CC1(C)OC2=C(C(=O)c3ccccc3C2=O)[C@H](NCc2ccccc2)[C@H]1O	-2.33%
Nc1nc(Nc2ccc(S(N)(=O)=O)cc2)nn1C(=O)c1c(F)cccc1F	14.8%
CC(C)(C)c1cnc(CSc2cnc(NC(=O)C3CCNCC3)s2)o1	9.96%
COc1ccc(OC)c(-c2nnc3ccc(-c4ccc(OC)c(O[C@@H]5CCOC5)c4)nn23)c1	-0.0314%
